Sampled rows, rich in hits. Any-hit rate of the full collection: about 3.1%.
PAX8 inh HTS: inhibitors of PAX8 transcriptional activity in RMG-I cells. RMG-I TPO-luciferase reporter, SteadyGlo, 24 h. 360,000 tested, 1.2% active. inhibition, % at 12.6 µM;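 active means mean replicate inhibition at least 60% with every replicate also reaching 60%; inconclusive means only one of the two criteria is met; inactive means mean below 60% and not all replicates reaching 60%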;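 further: luciferase light reporting Pax8 driven TPO promoter activity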
EWS-Fli inh: inhibitors of EWS/Fli oncoprotein transcriptional activity. A673 NR0B1-luciferase reporter, viability-normalised. inhibition, % at 12.6 µM. 350,000 tested, 0.67% active. AID 651661;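 active means mean inhibition of at least 50% after viability correction, with every replicate also passing that limit; inconclusive means mean reaches 50% but only one of two replicates passes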;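 further: firefly luciferase signal divided by Alamar Blue viability fluorescence both relative to DMSO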
C2C12 statin: protects C2C12 myotubes from simvastatin toxicity; ATP luminescence, 48 h; scaled: DMSO 0, geranylgeraniol control 100; rescue of ATP level, % at 7.49 µM; 330,000 tested, 0.78% active; AID 602340;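 active means mean ATP rescue above about 67%, or every replicate alone reaching that limit, limit read from the data, passing the limit was not always enough; inconclusive means no clear call, values can overlap the other calls; inactive means mean under the limit and some replicate under it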;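 further: myotubes were challenged with 10 µM simvastatin during compound exposure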
INS-1E GSIS act: GLuc luminescence reporter in INS-1E cells, primary screen for activators of glucose-dependent secretion of insulin; INS-1E GLuc reporter insulin secretion, 2-3 h; activation, % at 16.6 µM; 370,000 tested, 0.61% active; AID 743287;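 active means lowest replicate activation of at least 40%, so every replicate reaches that level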
miR-122 sensor: inhibitors of miR-122 in Huh7 cells; Huh7 miR-122 Renilla luciferase sensor, 48 h; neutral wells = 0, positive control = 100; activation (reporter increase), % at 12.5 µM; 340,000 tested, 0.3% active; AID 602342;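 active means mean replicate activation score at least 90 and every replicate individually at or above 90; inconclusive means only one of the two criteria met; inactive means neither criterion met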;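 further: higher luciferase means less miR-122 activity so hits act as miR-122 inhibitors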
HIV Env fusion: HIV envelope-mediated fusion inhibition. inhibition, % at 12.3 µM. HeLa-JRFL Env/CEM21 cell fusion, luciferase. 360,000 tested, 1.1% active;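 active means mean replicate inhibition score of at least 50 and every replicate individually at or above 50; inconclusive means only one of the two criteria met; inactive means mean below 50 and not all replicates reaching 50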
Each line names hits and unclear results; the compound was inactive in the other large screens; [ ] = another dose, or the depositor's remark.

COc1ccccc1NS(=O)(=O)c1cc(NC(=O)C(C)C)ccc1N1CCCCC1	none (no result: C2C12 statin, miR-122 sensor)
C[C@@H]1CCCCO[C@H](CN(C)S(=O)(=O)c2ccc(Cl)cc2)[C@@H](C)CN([C@@H](C)CO)C(=O)c2cc(NS(=O)(=O)c3ccc(Cl)cc3)ccc2O1	PAX8 inh HTS 68 (no result: C2C12 statin, miR-122 sensor, HIV Env fusion)
O=C(Nc1nc2ccc(S(=O)(=O)N3CCCC3)cc2s1)C1CCCCC1	miR-122 sensor 130 (no result: PAX8 inh HTS, EWS-Fli inh, C2C12 statin, INS-1E GSIS act)
COc1ccc(S(=O)(=O)N[C@H]2CC[C@H](CC(=O)N3CCC(Cc4ccccc4)CC3)O[C@@H]2CO)cc1	none (no result: PAX8 inh HTS, EWS-Fli inh, miR-122 sensor, HIV Env fusion)
Cc1ccc(NC(=O)c2cc(CC(C)C)nc3ccccc23)cc1	HIV Env fusion 68
Cc1cccc(COC[C@H](Cc2ccccc2)N2CCN(C(=O)c3cc(Cl)cc(Cl)c3)CCC2=O)c1	HIV Env fusion 91.9 (no result: C2C12 statin, miR-122 sensor)
CCOCCCNCc1ccc(OC)cc1	none (no result: PAX8 inh HTS, EWS-Fli inh)
O=C(/C=C/c1ccc(O)c([N+](=O)[O-])c1)c1ccc2ccccc2c1	none
CO[C@H]1CN(C)C(=O)c2cc(NS(=O)(=O)c3ccc(Cl)cc3)ccc2OC[C@H](C)NC[C@@H]1C	none
CC(=O)NCC1CCCN(Cc2cn(-c3ccccc3)nc2-c2ccc3c(c2)OCO3)C1 (configuration not stated)	none (no result: C2C12 statin, miR-122 sensor)
CO[C@H]1CN(C)C(=O)c2cc(NS(=O)(=O)c3cn(C)cn3)ccc2OC[C@H](C)N(CC2CC2)C[C@@H]1C	none (no result: PAX8 inh HTS, miR-122 sensor)
COC(=O)[C@]1(CCC(=O)OC(C)(C)C)N=C(c2ccc(OCCCO)cc2)O[C@@H]1c1ccccc1	none (no result: PAX8 inh HTS, C2C12 statin, INS-1E GSIS act, miR-122 sensor)
O=c1[nH]c2ccccc2n2c(C(F)(F)F)nnc12	none
C[C@H]1CN([C@@H](C)CO)C(=O)c2cccc(NS(=O)(=O)c3ccccc3)c2O[C@@H]1CN(C)C(=O)Nc1ccc2c(c1)OCO2	none (no result: PAX8 inh HTS)
CN(C)CC(=O)N[C@H]1C=C[C@@H](CC(=O)NCCN2CCCCC2)O[C@H]1CO	none (no result: miR-122 sensor)
O=C(O)c1ccc(Nc2nc3c(s2)CCCC3)cc1	PAX8 inh HTS 67, EWS-Fli inh 67 (no result: C2C12 statin, miR-122 sensor)
O=C(O)COn1c(-c2ccccc2)nc2ccc([N+](=O)[O-])cc21	C2C12 statin 105
CSc1nnc2c3ccccc3n(Cc3ccccc3)c2n1	none (no result: PAX8 inh HTS, EWS-Fli inh, INS-1E GSIS act, HIV Env fusion)
COCCN(C(=O)COC(=O)C12CC3CC(CC(Cl)(C3)C1)C2)c1c(N)n(Cc2ccccc2)c(=O)[nH]c1=O	HIV Env fusion 68
CC/C(O)=C(\C#N)c1nnc2n1CCCCC2	C2C12 statin 87 (no result: PAX8 inh HTS, EWS-Fli inh)
C[C@@H]1CN([C@@H](C)CO)C(=O)Cc2cc(NC(=O)NC3CCCCC3)ccc2O[C@H]1CN(C)Cc1ccc(Oc2ccccc2)cc1	PAX8 inh HTS 71
O=C(NC1CCN(C(=O)NCc2ccccc2)CC1)c1ccccc1	none
Cc1cccc(C(=O)N2CCC(n3nnc4cc(F)ccc43)CC2)c1	C2C12 statin 134 (no result: EWS-Fli inh)
CCS(=O)(=O)c1nc(S(=O)(=O)c2ccc(C)cc2)c(N2CCC(O)CC2)s1	INS-1E GSIS act 41 (no result: miR-122 sensor)
Cc1ccc(S(=O)(=O)N2CCN(C(=O)COC(=O)c3cc(C)oc3C)CC2)cc1	C2C12 statin 98 (no result: PAX8 inh HTS, EWS-Fli inh, INS-1E GSIS act, HIV Env fusion)
Cc1ccc(S(=O)(=O)N(C)C[C@H]2Oc3cc(-c4cccc(F)c4)ccc3S(=O)(=O)N([C@@H](C)CO)C[C@H]2C)cc1	HIV Env fusion 69.1[16.7 µM]
CCN(CC)c1cc(C)c2cc(NC(=O)c3cccs3)ccc2n1	none
CCOC(=O)C1C(=O)OC(C)(C)C1C(CC)C(=O)c1c(C)cc(C)cc1C (configuration not stated)	HIV Env fusion 76 (no result: C2C12 statin)
CCn1c(/C=C/N(C)c2ccccc2)[n+](CC)c2ccc(Cl)cc21	HIV Env fusion 70 (no result: PAX8 inh HTS, EWS-Fli inh)
N#CCCN(Cc1ccccc1)C(=O)c1cccs1	INS-1E GSIS act 40
CCC(=O)N(C)C[C@@H]1Oc2cc(C#Cc3ccccc3)ccc2S(=O)(=O)N([C@H](C)CO)C[C@H]1C	HIV Env fusion 66[16.7 µM]
Cc1cccc(N=C2NN=C(c3ccccc3F)CS2)c1C	none (no result: C2C12 statin, miR-122 sensor)
CCCC(=O)NC(c1ccccc1)c1ccc2cccnc2c1O (configuration not stated)	PAX8 inh HTS 79 (no result: INS-1E GSIS act)
C[C@@H]1CN([C@H](C)CO)C(=O)c2cccc(N(C)C)c2O[C@@H]1CN(C)C	none
COc1ccc(N(C(=O)Cn2nnc3ccccc32)C(C(=O)NCc2ccco2)c2cccnc2)cc1 (configuration not stated)	C2C12 statin 81 (no result: PAX8 inh HTS, EWS-Fli inh, HIV Env fusion)
COc1ccc(-n2c(SCC(=O)Nc3ccc4c(c3)OCO4)nc3ccccc3c2=O)cc1	C2C12 statin 118.4 (no result: PAX8 inh HTS, EWS-Fli inh)
Cc1cccc(-c2ccc([C@@H]3[C@@H](CO)N4C(=O)CN(C(=O)NC5CCCCC5)C[C@@H]34)cc2)c1	none (no result: PAX8 inh HTS, C2C12 statin, miR-122 sensor, HIV Env fusion)
C[C@H]1CCCCO[C@@H](CN(C)C)[C@@H](C)CN([C@@H](C)CO)C(=O)c2cc(NC(=O)c3ccccc3)ccc2O1	none
Cc1ccc(S(=O)(=O)N2CCCCC2)cc1C(=O)OCC(=O)N1c2ccccc2NC(=O)C1(C)C	HIV Env fusion inconclusive (no result: miR-122 sensor)
Cc1cccc(COC[C@H](Cc2ccccc2)N2CCN(C(=O)c3cccc(Cl)c3)CCC2=O)c1	HIV Env fusion 74.7 (no result: C2C12 statin, miR-122 sensor)
COC(=O)C[C@@H]1OC[C@H](C(C)C)N1S(=O)(=O)c1ccc(C)cc1	INS-1E GSIS act 44 (no result: C2C12 statin, miR-122 sensor)
O=C(Nc1cccc(S(=O)(=O)N2CCCCCC2)c1)c1cncc(Br)c1	HIV Env fusion 55.7 (no result: INS-1E GSIS act)
CCOC(=O)c1ccc(NC(=O)N2CCc3ccccc32)cc1	C2C12 statin 72 (no result: PAX8 inh HTS, EWS-Fli inh)
Cc1ccc(CNC(=O)CSc2nnc3n2CCCCC3)cc1	none (no result: HIV Env fusion)
N#C[C@@H]1[C@@H](c2ccc(C#Cc3ccccc3F)cc2)[C@H](CO)N1C(=O)C1CCCCC1	PAX8 inh HTS 81 (no result: miR-122 sensor)
O=C(N/N=C/c1ccc(F)cc1)c1cc(-c2ccc3c(c2)OCO3)n[nH]1	none (no result: C2C12 statin, INS-1E GSIS act)
O=C1C(=O)N(c2nccs2)C(c2ccccc2F)/C1=C(\O)c1ccc2c(c1)OCCO2 (configuration not stated)	HIV Env fusion 59

From PubChem BioAssay
